Among the data in PubChem BioAssay (Tox21) are Potency values, retold here.

In experiment [1] the target is Aryl hydrocarbon receptor (Homo sapiens) (UniProt P35869). Kind of experiment: qHTS assay to identify small molecule that activate the aryl hydrocarbon receptor (AhR) signaling pathway (AID 743085).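 For activation: HG2L7.5c1 human HepG2 liver cells with stably integrated DRE-driven firefly reporter; series mostly up to about 70 µM.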 Note: nearly all actives have a fitted effect of over 15% in size. In a few lines:
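AhR agonist activity is inferred from enhanced light output of a DRE-controlled firefly luciferase reporter in HepG2 cells, measured with ONE-Glo following 24 h treatment at 37C.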

The nature of experiment [2]: qHTS assay to identify small molecule that activate the aryl hydrocarbon receptor (AhR) signaling pathway - cell viability counter screen (AID 743086). Note: nearly all actives have a fitted effect of over 45% in size. The method in brief: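 HepG2-AhR-luc (HG2L7.5c1) cells, 4000/well, treated 24 h at 37 C with compound; viability measured as CellTiter-Fluor fluorescence after 30 min in the same wells as the luciferase read.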
Experiment [3] addresses Peroxisome proliferator-activated receptor gamma (Homo sapiens) (UniProt P37231). Kind of experiment: qHTS assay to identify small molecule agonists of the peroxisome proliferator-activated receptor gamma (PPARg) signaling pathway (AID 743094; active = well fitted activation curve with a large enough effect in the signal ratio in the repeat runs, not every such curve was filed as active; the % refers to the signal ratio). In a few lines: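 Beta-lactamase FRET fluorescence was the read-out after a 1 h room-temperature substrate step, following 17 h compound treatment at 37C of HEK293H cells expressing a UAS-driven bla reporter responsive to PPARg.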

The nature of experiment [4]: qHTS assay for small molecule agonists of the antioxidant response element (ARE) signaling pathway (AID 743202; active = well fitted activation curve with a large enough effect in the signal ratio in the repeat runs, not every such curve was filed as active; the % refers to the signal ratio). The method in brief: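 ARE-bla HepG2 cells (beta-lactamase reporter under the antioxidant response element), plated 5 hours, then exposed to compounds 16 hours at 37 C. LiveBLAzer B/G FRET substrate added for 2 hours at room temperature; fluorescence intensity read.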
In general terms: qHTS replaces the single test concentration by a dilution series.

Experiment [5] can be described thus: qHTS assay for small molecule agonists of the antioxidant response element (ARE) signaling pathway - cell viability counter screen (AID 743203; calls by dose curve; note: nearly all actives have a fitted effect of over 55% in size). The method in brief: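 HepG2 cells carrying ARE-driven beta-lactamase; 2,000 cells/well; 5 hrs plating; compound pinned from DMSO; 16 hrs 37C/5% CO2; CellTiter-Glo added; 30 min RT; luminescence.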
The nature of experiment [6]: qHTS assay for small molecule activators of the heat shock response signaling pathway - cell viability counter screen (AID 743209). Note: nearly all actives have a fitted effect of over 50% in size. The method in brief: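 Luminescence from CellTiter-Glo, added after the beta-lactamase FRET read, gave the viability signal. Cells were HSE-bla HeLa treated with DMSO-dissolved compounds for 5 h at 37 C following overnight plating.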
Experiment [7] in a line: qHTS assay for small molecule activators of the heat shock response signaling pathway (AID 743210; active = well fitted activation curve with a large enough effect in the signal ratio in the repeat runs, with a control signal flat, not every such curve was filed as active; the % refers to the signal ratio; for activation: series mostly up to about 63 µM). In a few lines: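 HSE-bla HeLa cells (beta-lactamase reporter under heat shock response elements), plated overnight, then exposed to compounds 5 h at 37 C; LiveBLAzer B/G FRET substrate added, 2.5 h at room temperature, fluorescence intensity read.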
The nature of experiment [8]: qHTS assay to identify small molecule agonists of the peroxisome proliferator-activated receptor delta (PPARd) signaling pathway - cell viability counter screen (AID 743211). Note: nearly all actives have a fitted effect of over 55% in size. The method in brief: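 qHTS cell viability: PPARd-bla HEK293H; 17 h cpd, 37C; CellTiter-Glo, luminescence at 30 min RT.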
Experiment [9] has as its target Peroxisome proliferator-activated receptor gamma (Homo sapiens) (UniProt P37231). As to the kind of experiment: qHTS assay to identify small molecule antagonists of the peroxisome proliferator-activated receptor gamma (PPARg) signaling pathway (AID 743191; calls by dose curve; note: nearly all actives have a fitted effect of over 30% in size). In a few lines:
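GeneBLAzer PPARg UAS-bla HEK293H cells, 5 h post-plating, exposed to compounds 17 h at 37C. LiveBLAzer B/G FRET substrate added for 1 h at room temperature; beta-lactamase reporter read by fluorescence intensity.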

Experiment [10] can be described thus: qHTS assay to identify small molecule antagonists of the peroxisome proliferator-activated receptor gamma (PPARg) signaling pathway - cell viability counter screen (AID 743194). Note: nearly all actives have a fitted effect of over 55% in size. Conditions: Potency: co-treated with 50 nM rosiglitazone unless noted. The method in brief: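 Cytotoxicity counter screen in PPARg-bla HEK293H cells, same wells as reporter assay. Compounds plus 50 nM rosiglitazone (final) for 17 h at 37 C, then viability read by CellTiter-Glo luminescence.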

Values joined by “and” are separate entries in the source; they are usually repeats but may differ in a detail not shown here. Equal values may be shown once. Results filed as inconclusive are left out. A structure can be active in one record and inactive in another. Active and inactive are the calls of the source. Unless noted, calls come from the whole dose curve; as a rule, active = well fitted curve in the direction sought with a large enough effect in the repeat runs; inconclusive = weak or mixed curves; inactive = no such curve, though single readings can be large; an effect the other way counts as inactive or inconclusive.
Potency is the fitted concentration of half-maximal effect.

Sequence of Aryl hydrocarbon receptor (Homo sapiens) (P35869 whole entry, looked up): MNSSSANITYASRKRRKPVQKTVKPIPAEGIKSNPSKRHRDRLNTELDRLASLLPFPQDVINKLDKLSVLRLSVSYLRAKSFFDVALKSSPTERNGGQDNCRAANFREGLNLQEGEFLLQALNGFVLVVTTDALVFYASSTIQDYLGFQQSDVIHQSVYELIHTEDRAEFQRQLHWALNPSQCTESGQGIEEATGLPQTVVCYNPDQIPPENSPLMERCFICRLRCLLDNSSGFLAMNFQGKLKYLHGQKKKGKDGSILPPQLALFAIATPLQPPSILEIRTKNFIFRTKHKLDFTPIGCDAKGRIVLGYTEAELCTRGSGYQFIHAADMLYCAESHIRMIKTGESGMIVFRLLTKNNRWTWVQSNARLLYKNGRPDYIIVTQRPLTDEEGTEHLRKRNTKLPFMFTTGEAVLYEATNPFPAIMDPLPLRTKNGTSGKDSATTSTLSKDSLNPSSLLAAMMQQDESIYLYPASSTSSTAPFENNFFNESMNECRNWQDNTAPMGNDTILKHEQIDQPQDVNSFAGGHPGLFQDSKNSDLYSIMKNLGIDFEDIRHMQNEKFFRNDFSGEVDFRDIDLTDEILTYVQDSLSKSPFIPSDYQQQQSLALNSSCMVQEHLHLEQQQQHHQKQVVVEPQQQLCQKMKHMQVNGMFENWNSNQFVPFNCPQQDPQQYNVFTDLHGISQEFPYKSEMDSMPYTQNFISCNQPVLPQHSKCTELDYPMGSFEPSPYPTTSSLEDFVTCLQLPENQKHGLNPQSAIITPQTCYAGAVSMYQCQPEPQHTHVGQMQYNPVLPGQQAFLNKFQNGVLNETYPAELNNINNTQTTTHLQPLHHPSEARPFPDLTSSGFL
Sequence of Peroxisome proliferator-activated receptor gamma (Homo sapiens) (P37231 whole entry, looked up): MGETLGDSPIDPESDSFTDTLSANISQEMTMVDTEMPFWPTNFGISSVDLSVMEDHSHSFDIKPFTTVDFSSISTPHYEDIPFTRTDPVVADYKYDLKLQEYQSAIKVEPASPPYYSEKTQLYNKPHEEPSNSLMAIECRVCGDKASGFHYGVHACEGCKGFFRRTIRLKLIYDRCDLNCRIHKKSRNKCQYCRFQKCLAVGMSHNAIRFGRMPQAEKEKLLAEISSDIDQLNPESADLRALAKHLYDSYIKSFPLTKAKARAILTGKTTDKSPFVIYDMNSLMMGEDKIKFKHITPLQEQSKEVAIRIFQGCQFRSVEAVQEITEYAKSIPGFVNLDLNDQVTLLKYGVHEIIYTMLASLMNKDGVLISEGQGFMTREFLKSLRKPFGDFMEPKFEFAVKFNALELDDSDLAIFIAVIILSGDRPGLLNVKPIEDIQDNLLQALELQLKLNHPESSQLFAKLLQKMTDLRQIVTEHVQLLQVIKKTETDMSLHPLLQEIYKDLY

In the case of `CC(C)CC(C)N` (centres undefined), the Potency entry in experiment [1], in [2], in experiment [3], in [4], in experiment [5] and in experiment [6] was “inactive” in each case. For the same molecule, the Potency result in experiment [7] and in experiment [8] was “inactive” each time.
Regarding `Cc1cc(C)cc(OP(=O)(Oc2cc(C)cc(C)c2)Oc2cc(C)cc(C)c2)c1`, the Potency in experiment [1] was 9.84 µM (active). Moreover, the Potency result in experiment [2], in [9], in experiment [10], in [5], in experiment [6] and in [7] was “inactive” throughout.
Consider `CC1(C)CC/C(=C/c2ccc(Cl)cc2)C1(O)Cn1cncn1` (centres undefined), for which the Potency in [1] was 8.6 µM (active). Besides, the Potency entry in experiment [2] and in experiment [10] was “inactive” throughout.
As to `CCOP(=S)(OCC)OC(Cl)C(Cl)(Cl)Cl` (centres undefined), the Potency result in experiment [1], in experiment [2], in [3], in experiment [6] and in [7] was “inactive” throughout.
For `CCOC(=O)CC(=O)CCl`, the Potency entry in [1], in experiment [2], in experiment [5] and in experiment [8] was “inactive” in each case. Besides, the Potency in [3] is 21.9 µM (active).
Turning to `CC(=O)[O-].CC(=O)[O-].[Hg+2]`, the Potency result in experiment [1] was “inactive”. For the same molecule, the Potency is 7.7 µM (active) in experiment [2], 0.977 µM (active) in experiment [10], 1.38 µM (active) in experiment [6] and 1.74 µM (active) in experiment [8].
As to `CCOP(=O)(NC(C)C)Oc1ccc(SC)c(C)c1` (centres undefined), the Potency in [1] was 14.8 µM (active). The Potency entry in experiment [3] was “inactive”.
In the case of `O=[N+]([O-])c1c2ccccc2cc2ccccc12`, the Potency was 15.8 µM (active) in experiment [1] and 21.4 µM (active) in experiment [4]. Also, the Potency result in [2] and in experiment [6] was “inactive” in each case.
Turning to `CCc1nn(C)c(C(=O)NCc2ccc(C(C)(C)C)cc2)c1Cl`, the Potency result in [1] and in experiment [2] was “inactive” throughout. For the same molecule, the Potency in [5] was 24.3 µM (active); in experiment [6], 54.9 µM (active); in experiment [8] it was 38.9 µM (active).
As to `CC(C)(C)c1ccc(CSc2cnn(C(C)(C)C)c(=O)c2Cl)cc1`, the Potency entry in [1], in experiment [2] and in [7] was “inactive” throughout. Further, in [5], the Potency is 24.3 µM (active).
`CCC(C)c1cc([N+](=O)[O-])cc([N+](=O)[O-])c1OC(=O)C=C(C)C` (centres undefined): the Potency result in [1] and in [6] was “inactive” in each case. The figures for the Potency in experiment [10] and in experiment [5] were 54.9 µM (active) and 27.3 µM (active), respectively.
For the molecule `CN(C)c1ccc(N=Nc2ccccc2)cc1`, the Potency in experiment [1] was 27.3 µM (active); in experiment [4], 8.64 µM (active). Besides, the Potency result in [10], in experiment [5], in experiment [6] and in experiment [8] was “inactive” throughout.
For the molecule `Nc1ccc(Sc2ccc(N)cc2)cc1`, the Potency in [1] was 13.7 µM (active). Also, the Potency result in experiment [2], in experiment [10], in experiment [6], in [7] and in experiment [8] was “inactive” throughout.
For `[Cd+2].[Cl-].[Cl-]`, the Potency result in experiment [1] is “inactive”. Besides, the Potency in [2] is 2.19 µM (active) and 3.06 µM (active); in experiment [10], 1.55 µM (active); in [5], 692 nM (active) and 545 nM (active); in [8], 2.21 µM (active) and 1.38 µM (active).
Turning to `Oc1ccc(C2(c3ccc(O)cc3)c3ccccc3-c3ccccc32)cc1`, in [1], the Potency entry is “inactive”. The Potency is 17.4 µM (active) in experiment [10], 27.3 µM (active) in experiment [5], 21.9 µM (active) in [6] and 43.6 µM (active) in experiment [8].
As for `CCCCCCCCc1ccc(O)cc1`, the Potency result in experiment [1] and in [2] was “inactive” in each case. In addition, in experiment [6], the Potency was 42.3 µM (active).
Turning to `CC(C)(C)C(O)/C(=C\c1ccc(Cl)cc1Cl)n1cncn1` (centres undefined), the Potency entry in [1] and in experiment [6] was “inactive” each time. For the same molecule, the Potency is 52.8 µM (active) in experiment [9], 74 µM (active) in experiment [5] and 66.5 µM (active) in experiment [8].
`CCCCCCCCCCCCCCC(Br)C(=O)O` (centres undefined): the Potency entry in [1] and in [2] was “inactive” throughout. In addition, the Potency in [10] is 43.6 µM (active); in experiment [6], 24.5 µM (active).
Consider `Oc1cc(Cl)c(Cl)c(Cl)c1`, for which the Potency result in experiment [1] and in experiment [2] was “inactive” throughout. Also, the Potency in experiment [10] was 13.1 µM (active); in [8] it was 46.5 µM (active).
Turning to `[Hg+2].[I-].[I-]`, the Potency entry in experiment [1] is “inactive”. For the same molecule, the Potency was 8.71 µM (active) in experiment [10], 9.69 µM (active) in experiment [5], 27.5 µM (active) in [6] and 2.19 µM (active) in experiment [8].
Take `CN(C)C1CSSSC1`: the Potency entry in experiment [1], in [3], in experiment [10], in experiment [5], in experiment [6] and in experiment [7] was “inactive” in each case. The Potency result in experiment [8] was “inactive”. Moreover, the Potency in [4] is 34.3 µM (active).
Regarding `N#CC(Cl)Cl`, the Potency result in experiment [1], in experiment [2], in experiment [5], in experiment [6] and in experiment [8] was “inactive” each time.
In the case of `CCCSP(=O)(OCC)SCCC`, the Potency result in experiment [1], in [2], in [6] and in experiment [7] was “inactive” in each case.
For the molecule `CN(C)[C@@H]1C(=O)C(C(N)=O)=C(O)[C@@]2(O)C(=O)C3=C(O)c4c(O)ccc(Cl)c4[C@@](C)(O)[C@H]3C[C@@H]12`, the Potency entry in experiment [1], in experiment [2], in experiment [6] and in experiment [8] was “inactive” throughout.
Regarding `S=C=Nc1cccc2ccccc12`, the Potency in experiment [1] was 13.5 µM (active); in [5], 15.2 µM (active); in experiment [8], 24.3 µM (active). The Potency entry in [9] and in experiment [10] was “inactive” each time.
Take `O=C(Nc1ccc2[nH]ccc2c1)c1cc2cc(F)ccc2n1Cc1cccc(F)c1`: the Potency entry in experiment [1] is “inactive”. The Potency in experiment [10] was 19.5 µM (active); in experiment [5], 30.6 µM (active); in [6], 49 µM (active); in [8], 24.5 µM (active).
Take `CS(=O)(=O)c1ccc(C(=O)C2C(=O)CCCC2=O)c([N+](=O)[O-])c1`: the Potency result in experiment [1], in experiment [2], in experiment [5], in experiment [6], in [7] and in [8] was “inactive” each time.
`CCCCCCCCCCCCCCCC[N+](C)(C)C`: the Potency entry in experiment [1] was “inactive”. For the same molecule, the Potency entry in experiment [2] is “inactive and 68.6 µM (active)”; in experiment [10] it was 18.8 µM (active) and 29.8 µM (active); in experiment [5] it was 29.5 µM (active) and 24.3 µM (active) and 29.8 µM (active); in experiment [6] it was 21.1 µM (active) and 43.6 µM (active); in experiment [8], 16.8 µM (active) and 38.9 µM (active) and 23.7 µM (active).
As for `c1ccc2cc3c(cc2c1)-c1cccc2cccc-3c12`, the Potency in experiment [1] was 0.12 µM (active); in experiment [7] it was 5.21 µM (active). In addition, the Potency result in experiment [2], in experiment [10], in experiment [6] and in experiment [8] was “inactive” each time.
Turning to `CSCCCN=C=S`, the Potency result in experiment [1] and in experiment [2] was “inactive” throughout. Also, the Potency in experiment [6] is 43.6 µM (active).
On to `O=[N+]([O-])c1ccc2ccc3cccc4ccc1c2c34`, for which the Potency entry in experiment [1], in experiment [2], in experiment [10], in experiment [6], in experiment [7] and in experiment [8] was “inactive” in each case.
`c1ccc2c(c1)OCC(C1=NCCN1)O2` (centres undefined): the Potency entry in [1], in [10], in experiment [5] and in [6] was “inactive” throughout. Further, the Potency in experiment [4] is 13.3 µM (active); in experiment [8] it was 23.7 µM (active).
